A selection: hits, their analogues and other compounds. The true share with any hit is near 7.4%.
FLuc modulator: qHTS profiling assay for firefly luciferase inhibitor/activator using purifed enzyme and Km concentrations of substrates (counterscreen for miR-21 project); Luciferin 4-monooxygenase (Photinus pyralis), P08659; purified FLuc, Km substrates, luminescence inhibition; Potency, µM (top dose mostly 57.5 µM), for inactives: at the top dose activity change, negative = inhibition, usual class: inhibitors; 6.9% of 360,000 active; AID 588342, 2011;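 also: plate controls were vehicle for no effect and reference inhibitor for full effect; nearly all actives have a fitted effect of over 55% in size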
Target sequence (P08659 whole entry, looked up): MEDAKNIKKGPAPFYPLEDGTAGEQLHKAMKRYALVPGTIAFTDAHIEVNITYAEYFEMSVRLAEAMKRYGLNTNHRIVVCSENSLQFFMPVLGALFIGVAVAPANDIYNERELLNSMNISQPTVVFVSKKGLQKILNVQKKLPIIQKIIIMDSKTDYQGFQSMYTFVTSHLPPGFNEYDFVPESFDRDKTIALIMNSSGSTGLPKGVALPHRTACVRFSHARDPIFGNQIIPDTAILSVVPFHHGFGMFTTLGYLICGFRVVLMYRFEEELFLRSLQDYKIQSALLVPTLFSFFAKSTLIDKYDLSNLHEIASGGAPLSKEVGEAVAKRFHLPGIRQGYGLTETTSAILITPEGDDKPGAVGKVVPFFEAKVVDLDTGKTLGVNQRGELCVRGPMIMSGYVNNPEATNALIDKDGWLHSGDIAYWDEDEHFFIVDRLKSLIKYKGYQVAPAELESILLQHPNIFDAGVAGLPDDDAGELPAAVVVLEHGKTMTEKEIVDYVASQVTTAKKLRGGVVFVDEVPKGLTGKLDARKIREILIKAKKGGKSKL
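Purified P. pyralis luciferase, 10 nM final, with Km-level 10 uM D-luciferin and 10 uM ATP in 50 mM Tris acetate pH 7.5, 10 mM Mg acetate, 0.01% Tween-20, 0.05% BSA; 6-point qHTS titration about 60 µM downward; luminescence read.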
ELG1 genotoxic: qHTS screen for small molecules that induce genotoxicity in human embryonic kidney (HEK293T) cells expressing luciferase-tagged ELG1; HEK293T ELG1-luciferase reporter, luminescence, 16 h; Potency, µM (top dose mostly 46 µM), for inactives: at the highest dose activity change, positive = activation, actives largely listed as activators; 1.3% of 330,000 active; also: % of control where 0% means no effect; nearly all actives have a fitted effect of over 60% in size
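HEK293T cells expressing luciferase-tagged ELG1 were treated with compound or DMSO for 16 hr at 37°C. Luciferase activity was then read after 30 min with ONE-Glo at room temperature; rising signal flags genetic stress.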
SMN2 splice up: qHTS Assay for Enhancers of SMN2 Splice Variant Expression; AID 1458, 2008; Potency, µM (highest dose often 46.1 µM), for the others: at the highest dose activity change, positive = activation, hits mostly activators; HEK293 SMN2-luciferase splicing reporter, luminescence, 30-36 h; 2.8% of 210,000 active; also: % of control where 0% means no effect; nearly all actives have a fitted effect of over 55% in size
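qHTS luciferase splicing reporter: luminescence rises when SMN2 exon 7 is included in transfected HEK293 cells. Compound exposure lasted 30-36 h at 37C, with 4.5 mM final sodium butyrate as control, followed by a ONE-Glo read.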
NPC1 promoter act: qHTS Assay for NPC1 Promoter Activators. 2.4% of 320,000 active. Potency, µM (top dose mostly 9.22 µM), inactives show top-dose activation, hits mostly activators. Huh7 NPC1 promoter luciferase reporter, 24 h; also: % of control where 0% means no effect; nearly all actives have a fitted effect of over 60% in size
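Luminescence from an NPC1 promoter-driven luciferase reporter in stably transfected Huh7 cells was measured after 24 h compound treatment at 37 °C, followed by 10 min ambient incubation with luciferase detection reagent.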
Rab9 promoter act: qHTS Assay for Rab9 Promoter Activators; Potency, µM (doses to about 9.22 µM), inactives show at the top dose activation, negative = inhibition, actives largely listed as activators; Huh7 Rab9 promoter-luciferase reporter, luminescence, 24 h; 2.8% of 320,000 active; also: % of control where 0% means no effect; nearly all actives have a fitted effect of over 60% in size
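Using Huh7 cells stably transfected with Rab9 promoter–luciferase, compounds were incubated 24 h at 37 °C, 5% CO2; luciferase luminescence was read 10 min after reagent addition.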
* = called active by the depositor; [ ] = another dose, or the depositor's remark. Calls follow the shape of the dose curve; as a rule, active = well fitted curve in the direction sought with a large enough effect; inconclusive = small, poorly fitted or top-dose-only effect, or another doubt; inactive = no such curve, though single readings can be large; an effect the other way counts as inactive or inconclusive. Potency is read from the fitted curve at half-maximal effect.

What do the screens show for `COc1ccccc1CCNC(=O)C(=O)c1cn(CC(=O)N2CCOCC2)c2ccccc12`?
FLuc modulator: 24µM*; ELG1 genotoxic: 10%; NPC1 promoter act: 15%; Rab9 promoter act: 18%

What do the screens show for `CC(NC(=O)c1cc(-c2ccc(Cl)cc2)on1)c1ccccc1` (stereo not drawn)?
FLuc modulator: -6%; SMN2 splice up: 6%

What do the screens show for `Cc1c(Cl)cccc1-n1ncc(C(=O)NCCN2CCN(C)CC2)c1C1CCN(C(=O)OC(C)(C)C)CC1`?
FLuc modulator: -3%

How did COc1ccc(-c2nn(-c3ccccc3)cc2/C=N/n2cnnc2)cc1OC do in these assays?
FLuc modulator: 19µM*; ELG1 genotoxic: 7%; SMN2 splice up: inconclusive; NPC1 promoter act: -3%; Rab9 promoter act: -6%

What do the screens show for `O=C(Nc1ccc(Br)cc1F)c1ccc2nsnc2c1`?
FLuc modulator: inconclusive; ELG1 genotoxic: 10µM*; NPC1 promoter act: 1.6µM*; Rab9 promoter act: 3.5µM*

What do the screens show for `CC1(c2ccccn2)Nc2ccccc2-c2nc3ccccc3n21` (stereo not drawn)?
FLuc modulator: inconclusive; ELG1 genotoxic: -3%; SMN2 splice up: -9%; NPC1 promoter act: -6%; Rab9 promoter act: 0%

Results for Cn1cc(C[C@H](C(=O)O)N2C(=O)c3ccc(C(=O)O)cc3C2=O)c2ccccc21 ?
FLuc modulator: 0%; NPC1 promoter act: 0%; Rab9 promoter act: 0%

Results for CCN1CCN(Cc2c(O)ccc3oc(C)c(C(=O)Nc4cccc(C(F)(F)F)c4)c23)CC1 ?
FLuc modulator: 0%

Results for CN(C)c1ccc(CNC(=O)CN2CCSc3ccc(S(=O)(=O)N(C)C)cc32)cc1 ?
FLuc modulator: -15%

How did CCOc1ccc(S(=O)(=O)Nc2cccc(-c3ccc(N4CCC(C)CC4)nn3)c2)cc1 do in these assays?
FLuc modulator: 2.7µM*

How did COc1ccc(/C=C2\SC(=O)N(CCC(=O)N3CCN(C)CC3)C2=O)cc1 do in these assays?
FLuc modulator: 19µM*; ELG1 genotoxic: 9%; NPC1 promoter act: 24%; Rab9 promoter act: 18%

How did Cc1ccc2c(c1)-c1nc(-c3ccc4c(c3)NC(=O)CO4)cc(-c3ccc(Cl)cc3)c1CO2 do in these assays?
FLuc modulator: -1%; SMN2 splice up: -8%

How did CN(C)S(=O)(=O)c1ccc(NC(=O)/C=C/c2ccccc2Cl)cc1 do in these assays?
FLuc modulator: 21µM*; ELG1 genotoxic: 1%; SMN2 splice up: 9%; NPC1 promoter act: 4%; Rab9 promoter act: 8%

Results for CC(=O)c1ccc(Nc2nc3c(S(=O)(=O)c4ccccc4)nnn3c3ccc(Cl)cc23)cc1 ?
FLuc modulator: 1%; SMN2 splice up: 17%

How did CCCC(=O)Oc1cccc(C2NC(=O)c3ccccc3O2)c1 (stereo not drawn) do in these assays?
FLuc modulator: -11%; ELG1 genotoxic: -4%; NPC1 promoter act: 1%; Rab9 promoter act: 2%

How did O=C(/C=C/c1cccc([N+](=O)[O-])c1)Nc1ccccn1 do in these assays?
FLuc modulator: -1%; ELG1 genotoxic: 16%; SMN2 splice up: 27%; NPC1 promoter act: inconclusive; Rab9 promoter act: 2.8µM*

What do the screens show for `CCC(=O)N1CCc2cc(S(=O)(=O)N(C)c3cccc(C)c3)ccc21`?
FLuc modulator: -2%; SMN2 splice up: 8%

How did NCC(=O)Nc1ccccc1 do in these assays?
SMN2 splice up: 5%[9.22 µM]

What do the screens show for `CCOC(=O)C1CCN(C(=O)c2ccc(-n3ccc4ccccc43)s2)CC1`?
FLuc modulator: -15%

Results for O=C(COc1ccccc1F)Nc1ccc2oc(-c3cccc(Cl)c3)nc2c1 ?
FLuc modulator: -3%

What do the screens show for `CCN(CC)c1nc(C)nc2c1cnn2CCc1ccccc1`?
FLuc modulator: 19µM*; ELG1 genotoxic: 12µM*; SMN2 splice up: 22µM*; NPC1 promoter act: inconclusive; Rab9 promoter act: inconclusive

How did O=C(ONc1ccc(N=NC(=O)c2ccccc2O)cc1)c1ccccc1 do in these assays?
FLuc modulator: 8.5µM*; ELG1 genotoxic: 10µM*; NPC1 promoter act: inconclusive; Rab9 promoter act: 4µM*

How did O[C@@H]1[C@@H]2c3cc4c(cc3CN3CCC(=C[C@@H]1O)[C@H]23)OCO4 do in these assays?
SMN2 splice up: -94%[20.6 µM]
